# Shown are actives, neighbours in structure and some others; about 9.4% of the full set was active somewhere.
# SMN2 splice enh = enhancers of SMN2 splice variant expression. HEK293 SMN2-luciferase splicing reporter, luminescence, 30-36 h. Potency, µM (doses to about 46.1 µM), inactives show at the highest dose activity change, positive = activation, hits mostly activators. hit rate 2.8% among 210,000; also: % of control where 0% means no effect; nearly all actives have a fitted effect of over 55% in size
#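 HEK293 cells carry an SMN2 […]–luciferase reporter in which exon 7 inclusion puts luciferase in frame. Cells were plated 10-12 h before compound addition, then incubated 30-36 h at 37C. ONE-Glo luminescence was read; sodium butyrate at 4.5 mM final served as control.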
# ELG1 repair inh = inhibitors of ELG1-dependent DNA repair in HEK293T cells | HEK293T ELG1-luciferase reporter, luminescence, 16 h; DNA damage induced by 5-fluorouridine | Potency, µM (top dose mostly 46.1 µM), for inactives: top-dose activity change, negative = inhibition, actives largely listed as inhibitors | hit rate 2.3% among 330,000 | AID 504467; also: % is scaled to controls: 0 for no effect and ±100 for the full control effect; nearly all actives have a fitted effect of over 55% in size
#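 In this reporter screen, reduction of luminescence relative to DMSO vehicle indicated activity. Compounds and 5-fluorouridine were added together to 2,000 cells per well, incubated for 16 hr at 37 °C, then developed with ONE-Glo.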
# FLuc counter = counter-screen for miR-21 project: firefly luciferase inhibitors or activators. purified FLuc, Km substrates, luminescence inhibition. Potency, µM (series often up to 57.5 µM), without a hit: at the top dose activity change, negative = inhibition, hits mostly inhibitors. hit rate 6.9% among 360,000;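 also: plate controls were vehicle for no effect and reference inhibitor for full effect; nearly all actives have a fitted effect of over 55% in size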
# Target sequence (P08659 whole entry, looked up): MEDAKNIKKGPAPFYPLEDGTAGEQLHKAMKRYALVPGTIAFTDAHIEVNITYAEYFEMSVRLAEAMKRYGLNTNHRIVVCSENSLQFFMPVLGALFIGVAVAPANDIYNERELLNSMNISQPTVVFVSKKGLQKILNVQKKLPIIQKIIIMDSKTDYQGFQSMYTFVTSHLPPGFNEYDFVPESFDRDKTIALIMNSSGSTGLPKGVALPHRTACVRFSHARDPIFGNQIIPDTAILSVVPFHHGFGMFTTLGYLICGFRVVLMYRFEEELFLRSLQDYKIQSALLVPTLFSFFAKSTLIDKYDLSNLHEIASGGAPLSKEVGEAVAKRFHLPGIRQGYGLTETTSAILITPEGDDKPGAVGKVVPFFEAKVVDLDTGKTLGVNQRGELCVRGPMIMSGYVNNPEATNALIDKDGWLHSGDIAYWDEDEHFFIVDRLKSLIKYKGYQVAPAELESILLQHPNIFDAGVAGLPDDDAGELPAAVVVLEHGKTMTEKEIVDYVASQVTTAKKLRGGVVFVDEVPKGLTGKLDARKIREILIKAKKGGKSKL
#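 Biochemical qHTS of compounds, final roughly 60 µM downward over six points, against 10 nM purified firefly luciferase using Km concentrations of substrates (10 uM D-luciferin, 10 uM ATP) in Tris acetate pH 7.5 buffer; luminescence output.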
# NPC1 promoter act = activates the NPC1 promoter; Huh7 NPC1 promoter luciferase reporter, 24 h; Potency, µM (doses to about 9.22 µM), for the others: top-dose activation, most hits filed as activators; hit rate 2.4% among 320,000; AID 485313; also: % of control where 0% means no effect; nearly all actives have a fitted effect of over 60% in size
#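 Luminescence read-out of NPC1 promoter-driven luciferase in stably transfected Huh7 cells; compounds delivered in DMSO and left 24 h at 37C, 5% CO2, qHTS titration format.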
# Rab9 prom act = Rab9 promoter activation; Potency, µM (highest dose often 9.22 µM), for inactives: at the top dose activation, negative = inhibition, usual class: activators; hit rate 2.8% among 320,000; Huh7 Rab9 promoter-luciferase reporter, luminescence, 24 h; also: % of control where 0% means no effect; nearly all actives have a fitted effect of over 60% in size
#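 Promoter activation is measured as luciferase luminescence in Huh7 cells stably transfected with a Rab9 promoter–luciferase construct, following 24 h compound exposure at 37 °C and 10 min reagent incubation at ambient temperature.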
# ELG1 genotox = induces genotoxicity in HEK293T cells with luciferase-tagged ELG1; Potency, µM (titrated, usually from 46 µM), inactives show at the highest dose activity change, positive = activation, actives largely listed as activators; hit rate 1.3% among 330,000; HEK293T ELG1-luciferase reporter, luminescence, 16 h; also: % of control where 0% means no effect; nearly all actives have a fitted effect of over 60% in size
#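 Screening used a luciferase reporter fused to human ELG1 in HEK293T cells. Luminescence was read on a CCD plate imager after 16 hr exposure and 30 min ONE-Glo incubation.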
# * hit, by the source's call; ? = inconclusive; nt = no result shown. Calls follow the shape of the dose curve; as a rule, active = well fitted curve in the direction sought with a large enough effect; inconclusive = small, poorly fitted or top-dose-only effect, or another doubt; inactive = no such curve, though single readings can be large; an effect the other way counts as inactive or inconclusive. Potency is read from the fitted curve at half-maximal effect.
SMILES,SMN2 splice enh,ELG1 repair inh,FLuc counter,NPC1 promoter act,Rab9 prom act,ELG1 genotox
Clc1ccc(-n2ncc3c(NCc4cccnc4)ncnc32)cc1Cl,nt,?,1.07µM*,0.501µM*,1.12µM*,?
COc1ccccc1NC(=O)c1ccc(NC(=O)CSc2nncn2C)cc1,4.3%,-2.4%,-1.2%,-2.6%,-1.8%,0.0%
COc1ccc(OC)c(/C=N/NC(=O)c2cc3c(OC)cc(OC)cc3[nH]2)c1,nt,20.6µM*,15.1µM*,9.0%,3.1%,-9.7%
CCc1ccc(C(=O)COC(=O)c2cccnc2Cl)cc1,19.8%,13.1%,0.426µM*,1.3%,6.8%,-2.3%
COc1cc(C2=NOC(C(=O)N3CCCc4ccccc43)C2)cc(OC)c1OC (stereo not given),2.1%,?,3.2%,-2.9%,-3.1%,-1.1%
O=C(O)Cn1cc(/C=N/NC(=O)c2cc3cc(Br)ccc3o2)c2ccccc21,nt,0.5%,12µM*,0.6%,0.7%,1.0%
COCOc1ccc(OC)cc1C(=O)/C=C/c1ccc(OC)c(Br)c1,-3.9%,nt,nt,nt,nt,nt
CC(C)COCc1ccc(O)c2ncccc12,nt,20.6µM*,0.7%,-30.0%,-38.3%,-2.7%
Cc1ccc(NC(=S)c2nc3ccccc3s2)cc1,?,?,0.953µM*,1.26µM*,2.82µM*,9.8%
COc1ccc(C(=O)NNC(=O)C(Cc2ccc(O)cc2)NC(=O)c2ccccc2NC(=O)c2ccc(OC)cc2)cc1 (stereo not given),nt,?,?,-0.6%,-4.7%,0.4%
Cc1nc(N2CCN(Cc3ccc(Cl)cc3)CC2)c2oc3ccccc3c2n1,nt,18.3µM*,-8.4%,-5.5%,-9.0%,0.2%
CCn1nc(NS(=O)(=O)c2ccc(NC(C)=O)cc2)c2cc3ccc(C)cc3nc21,nt,13.1%,26.9µM*,1.0%,0.7%,2.0%
O=C(NCC1CCCCC1)c1cc2ccccc2cc1O,nt,?,12µM*,?,27.0%,-0.3%
CCn1cc(C(=O)NCC(OC)OC)c(=O)c2cc(S(=O)(=O)N(C)C3CCCCC3)ccc21,nt,9.2µM*,3.3%,3.6%,3.5%,-9.8%
O=C(NCCNS(=O)(=O)c1ccccc1Cl)c1cc(OCC(F)(F)F)ccc1OCC(F)(F)F,-9.0%,14.6µM*,2.2%,0.3%,-1.7%,-11.3%
CCCCOc1ccc(N=Cc2cccs2)cc1,-3.8%,9.5%,5.36µM*,1.5%,1.2%,2.6%
O=C1c2ccccc2C(=O)N1CCCCN(C(=O)c1cc2ccccc2oc1=O)c1ccc(Cl)cc1,-16.9%,23.1µM*,0.8%,17.9%,2.0%,-7.4%
O=C(Oc1cccc(-c2cnc3ccccc3n2)c1)c1ccco1,12.6µM*,?,23.9µM*,?,3.16µM*,?
O=C(CCSc1ccc(Cl)cc1)N1CCN(c2ccc(O)cc2)CC1,nt,8.2µM*,?,?,?,?
CC(=O)NC1=C(Nc2ccc(N(C)C)cc2)C(=O)c2ccccc2C1=O,nt,?,12µM*,25.9%,?,6.9%
CN(C(=O)COC(=O)c1cc2ccccc2cc1O)C1CCCCC1,nt,27.9%,19µM*,7.4%,0.5%,0.8%
CN(C)C(=O)c1ccc(-c2nc(NCc3ccccc3)c3ccccc3n2)cc1,4.2%,nt,nt,nt,nt,nt
Cc1ccc2c(c1)c1c(c(=O)n(-c3cccc(Cl)c3)c(=O)n1CC(=O)N1CCCC1)n2C,nt,nt,-6.7%,nt,nt,nt
CC1=NOC(=O)/C1=C\c1ccc(-c2cccc(Cl)c2)o1,-49.6%,?,10.7µM*,-12.5%,-9.6%,-13.0%
COc1ccc(/C=N/NC(=O)c2ccccc2NC(=O)c2ccco2)c(OC)c1,nt,0.0%,5.36µM*,4.6%,0.6%,1.6%
SMILES,SMN2 splice enh,ELG1 repair inh,FLuc counter,NPC1 promoter act,Rab9 prom act,ELG1 genotox
CN1CCN(C(=O)COCc2cc(-c3ccc4c(c3)OCO4)on2)CC1,nt,?,-18.4%,1.9%,13.8%,9.0%
CC(=O)c1ccc(NC(=O)Cc2cccs2)cc1,nt,?,?,2.82µM*,2.51µM*,?
CCOc1cc(/C=C2\COc3ccccc3C2=O)ccc1OCC(=O)N(C)C,nt,?,-17.7%,2.4%,-6.9%,-23.8%
O=C(NS(=O)(=O)c1ccc(Cl)cc1)c1ccccc1,10.2%,14.5%,-14.7%,-8.3%,11.5%,0.5%
CCC(C)c1ccc(Nc2ncccc2C#N)cc1 (stereo not given),?,?,21.3µM*,?,?,?
Cc1ccc(/C=C2/Sc3ccc(C(=O)N4CCN(C)CC4)cc3NC2=O)cc1,nt,19.2%,15.1µM*,-1.0%,0.4%,2.2%
CCN(c1ccc(C)cc1)S(=O)(=O)c1nnc(NC(=O)c2ccco2)s1,nt,1.0%,0.2%,1.8%,-14.7%,-0.3%
COc1cccc(C(=O)COc2ccc(NC(=O)c3cccs3)cc2)c1,nt,14.6µM*,8.49µM*,3.5%,-1.2%,-18.9%
CCOC(=O)c1c(NC2=NS(=O)(=O)c3ccccc32)sc2c1CCCCC2,nt,?,-0.3%,1.41µM*,?,1.0%
CC(C)(C)OC(=O)N1CCC(c2c(C(=O)NCCN3CCC(Cc4ccccc4)CC3)cnn2-c2ccccc2)CC1,nt,nt,-2.0%,nt,nt,nt
CSc1ncc(C(=O)NCc2ccc(Cl)cc2)c(C(F)(F)F)n1,nt,nt,2.1%,nt,nt,nt
O=C(NNC(=O)c1ccccc1O)c1ccc(Br)cc1,nt,?,12µM*,?,?,26.0%
CCc1cccc(C)c1NC(=O)CSc1n[nH]c(-c2ccccc2)n1,nt,nt,-18.1%,nt,nt,nt
COC(=O)c1ccc(-n2nnc(-c3nc(-c4ccc5c(c4)OCO5)no3)c2C)cc1,nt,nt,-2.1%,nt,nt,nt
CCOC(=O)N1CCc2c(sc3c2c(=O)n(-c2ccc(CC)cc2)c(=O)n3CC(=O)Nc2ccc(C)cc2)C1,-5.1%,nt,-0.3%,nt,nt,nt
O=S(=O)(c1ccc(F)cc1)N1CCN(c2nc(-c3ccc(F)cc3)cs2)CC1,-34.1%,22.4%,-2.8%,-0.2%,-3.4%,-5.8%
CCOC(=O)c1ccc(NC(=O)CCc2nc3cccnc3n2Cc2cccs2)cc1,1.6%,nt,-5.8%,nt,nt,nt
COc1cccc(C(=O)NC2=NCCS2)c1,2µM*,?,6.01µM*,1µM*,0.562µM*,?
O=C(NN1C(=O)/C(=C/c2cccs2)SC1=S)c1ccccc1,-6.1%,14.8%,0.4%,-1.8%,-4.5%,-1.4%
COc1ccc(C(=O)CC(=O)C(=O)Nc2cc(C)ccc2C)cc1,nt,-20.3%,?,0.9%,2.3%,-7.0%
CCN(CC)S(=O)(=O)c1cc(C(=O)O)ccc1OC,nt,3.2%,2.7%,8.2%,-3.1%,0.0%

# Source: PubChem BioAssay
